Reference: the supplement of paper PMC10338343
± gives the standard deviation.

Legend:
[1] = system: MILI (PIWIL2) piRISC loaded with piRNA #1 (26 nt); assay: pre-steady-state target cleavage rate (min^-1); guide: piRNA #1 5'p-UGAGGUAGUAGGUUGUAUAGUAUCCA; higher = faster piRNA-guided slicing of the target; conditions: auxiliary factor: 500 nM mouse GTSF1
How it was run: (§1)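 A transcribed, DNA-blocked target RNA library (0.1 nM) and 1 nM active affinity-purified piRISC bearing one synthetic guide were incubated in HEPES–potassium acetate buffer at 33 °C for 0–8 or 0–960 min, either with or without 500 nM GTSF1 partner protein. Uncleaved targets were sequenced, normalised to depth and to weakly complementary targets, and pooled over three trials, with k3 capped at 0.0001 min^-1. The pre-steady-state cleavage rate was derived with a burst-and-steady-state fit.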

[2] = system: EfPiwi piRISC loaded with piRNA #1 (26 nt); assay: pre-steady-state target cleavage rate (min^-1); auxiliary factor: 500 nM Ephydatia muelleri Gtsf1; guide: piRNA #1 5'p-UGAGGUAGUAGGUUGUAUAGUAUCCA; MIWI and MILI are mouse PIWI proteins and EfPiwi is from a freshwater sponge; tags in brackets are library labels; higher = faster piRNA-guided slicing of the target
How it was run: as §1

Sequence	pre-steady-state target cleavage rate [1]	pre-steady-state target cleavage rate [2]
GGAGUGGAUACUAAACUACCUACUACCUCA	0.172 ± 0.011	0.00956 ± 0.0047
GGAGUGGAUACUAAACAACCUUCUACCUCA	0.00905 ± 0.0025	0.00385 ± 0.0026
GGAGACCAUAGUAUACAACCUACUACGUCA	0.0462 ± 0.0097	0.00463 ± 0.0028
GGAGAGGAUAGUAUACAACCUACUACCUCA	0.0476 ± 0.01	0.00608 ± 0.0032
GGAGACCUUACUAUACAACCUGCUACCUCA	0.0466 ± 0.0081	0.0174 ± 0.0079
GGAGACCAUUCUUUACAACCUACUACCUCA	0.0902 ± 0.012	0.0111 ± 0.0056
GGAGAGGUUACUAUACAACCUACUAGCUCA	0.00459 ± 0.0029	0.00306 ± 0.0015
GGAGACCAUUACUAUACAACCUACUACCUCA	0.137 ± 0.012	0.148 ± 0.044
GGAGUGGAUACUAUACAAGGUACUACCUCA	0.0661 ± 0.0076	0.00342 ± 0.0019
GGAGACCAUUCUAUACAACCUACAACCUCA	0.13 ± 0.013	0.00312 ± 0.0031
GGAGACGAUACUAUACAACCUACUACCCCA	0.144 ± 0.025	0.00536 ± 0.0014
GGAGACCUUACUAGACAACCUACUACCUCA	0.155 ± 0.015	0.0104 ± 0.0051
GGAGACCUAUCUAUACAUCCUACUACCUCA	0.182 ± 0.018	0.00738 ± 0.0031
GGAGACGAUACUAUAGAACGUACUACCUCA	0.0134 ± 0.0023	0.00177 ± 0.0015
GGAGAGGAUACUAUACAACCUACUACCUACA	0.133 ± 0.016	0.00995 ± 0.0044
GGAGUGGAUACUAUACAACCUACUACCUA	0.103 ± 0.014	0.249 ± 0.092
GGAGUGGAUACUAUACAACCAACUACCUGA	0.00303 ± 0.0022	0.00303 ± 0.0013
GGAGACCAUACUAUACAACCUACUACGACA	0.16 ± 0.025	0.00532 ± 0.0028
GGAGAGGAUACUAGUACAACCUACUACCUCA	0.079 ± 0.011	0.0114 ± 0.0064
GGAGACGAUACUAAACUACCUACUACCUCA	0.24 ± 0.018	0.00228 ± 0.0021

Sequence	pre-steady-state target cleavage rate [1]	pre-steady-state target cleavage rate [2]
GGAGACCAUACUAUACAACCUACUGCCUCA	0.139 ± 0.015	0.00606 ± 0.0025
GGAGUGGAUACUAUACAACCUACUACCUCC [g2:g26:cont:t1C]	0.188 ± 0.0099	0.105 ± 0.037
GGAGAGGAUACUAUACAACUACUACCUCA	0.0329 ± 0.0041	0.00869 ± 0.0042
GGAGUGAUACUAUACAACCUACUACCUCA	0.174 ± 0.011	0.186 ± 0.069
GGAGAGGAAUCUAUACAACCUACUACCUCA	0.199 ± 0.015	0.00943 ± 0.0056
GGAGAGGAUACUAUACAACCUACAUCCUCA	0.00373 ± 0.0031	0.00358 ± 0.0016
GGAGACCUUACUAUACAAUCUACUACCUCA	0.127 ± 0.01	0.00599 ± 0.0041
GGAGACCUUACUAUACAACAUACUACCUCA	0.0732 ± 0.0077	0.00974 ± 0.0063
GGAGACCUAACUACUACAACCUACUACCUCA	0.107 ± 0.026	0.00946 ± 0.0059
GGAGAGGAAACUAUACAACCUUCUACCUCA	0.00762 ± 0.006	0.00297 ± 0.0027
GGAGACCUAUGAUCACAACCUACUACCUCA	0.00534 ± 0.0024	0.00429 ± 0.0038
GGAGUGGAUACUAUACAACCUACUUCCUCA	0.00401 ± 0.0017	0.00544 ± 0.0029
GGAGACCAUACUAUACAAGCUACUACCUGA	0.157 ± 0.019	0.00543 ± 0.0026
GGAGAGGAUACUAUACAACCUACUACCGUCA	0.0203 ± 0.0064	0.00833 ± 0.0032
GGAGUGGAUACUAGUACAACCUACUACCUCA	0.141 ± 0.011	0.175 ± 0.056
GGAGAGAGAUACUAUACAACCUACUACCUCA	0.201 ± 0.013	0.159 ± 0.057
GGAGACCUAUGAUUACAACCUACUACCUCU [g2:g17:cont:t1U]	0.00674 ± 0.0025	0.732 ± 0.29
GGAGAGGUAUCUAUACAACCUACUACCUCA	0.0739 ± 0.0068	0.0113 ± 0.0061
GGAGACGUUACUAUACAUCCUACUACCUCA	0.293 ± 0.018	0.00676 ± 0.003
GGAGACCAUACUAUACAACCUACUUGGAGA [g7:g23:cont:t1A]	0.00469 ± 0.0036	0.00547 ± 0.0034

Sequence	pre-steady-state target cleavage rate [1]	pre-steady-state target cleavage rate [2]
GGAGUGGAUACUAUACAACCUACUACGACA	0.0497 ± 0.008	0.00539 ± 0.0025
GGAGUGAAUACUAUACAACCUACUACCUCA	0.175 ± 0.009	0.102 ± 0.037
GGAGUGGAUACUAUACUACCUACUACCUCA	0.196 ± 0.0088	0.00816 ± 0.0037
GGAGACCUAUCAAUACAACCUACUACCUCA	0.0355 ± 0.0083	0.00612 ± 0.0034
GGAGACCUAUCUAUACAAGCUACUACGUCA	0.112 ± 0.012	0.00274 ± 0.0026
GGAGACGUUACUAUACUACCUACUACCUCA	0.169 ± 0.011	0.00494 ± 0.0024
GGAGACCUAUCUAUACAUCCUACUACCUGA	0.0957 ± 0.022	0.00459 ± 0.0036
GGAGAGGAUACUUUACAACCUUCUACCUCA	0.00789 ± 0.002	0.0032 ± 0.0028
GGAGAGGAUACUAUACAACCUACUACACUCA	0.136 ± 0.019	0.00522 ± 0.0018
GGAGAGGAUACUUUACAACCUACUACCUCA	0.172 ± 0.011	0.00667 ± 0.0036
GGAGAGGAUACUACACAACCUACUACCUCA	0.193 ± 0.019	0.00871 ± 0.004
GGAGACCUUACUAUACAACCUACUACCACA	0.18 ± 0.018	0.00339 ± 0.0016
GGAGAGGAUACUAUACAACCUACUACCUA	0.104 ± 0.013	0.217 ± 0.081
GGAGAGGAUACUAUACAACCGUACUACCUCA	0.00509 ± 0.0031	0.00659 ± 0.0028
GGAGACGAUACUAUACAUCCUACAACCUCA	0.287 ± 0.022	0.00566 ± 0.0028
GGAGACCAUACUAUACAUCCUAGUACCUCA	0.0776 ± 0.018	0.00345 ± 0.0019
GGAGAGGAUACUAUACAACCUACUACCUCCA	0.152 ± 0.011	0.142 ± 0.054
GGAGACCAUACUAUCCAACCUACUACCUCA	0.178 ± 0.017	0.00636 ± 0.0033
GGAGACCAAACUAAACAACCUACUACCUCA	0.104 ± 0.027	0.00793 ± 0.0036
GGAGACCAUACUAUACAACCUACUACCUAA	0.139 ± 0.015	0.0194 ± 0.0072
